From PubChem BioAssay (NCATS)
Values joined by “and” are separate entries in the source; they are usually repeats but may differ in a detail not shown here. Equal values may be shown once. Records with an inconclusive call do not appear. Unmarked numbers belong to inactive results. Active and inactive are the calls of the source. Calls come from the whole dose curve; as a rule, active = well fitted curve in the direction sought with a large enough effect; inconclusive = small, poorly fitted or top-dose-only effect, or another doubt; inactive = no such curve, though single readings can be large; an effect the other way counts as inactive or inconclusive.

How the values were obtained:
[1] = Viability qHTS for spleen associated tyrosine kinase inhibitor (SYKi) drug resistant MV4-11 cells (AID 1963824); note: nearly all actives have a fitted effect of over 35% in size
Summary of the method: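 CellTiter-Glo luminescence, read 10 min after reagent addition, reports viability after a 72 hr compound exposure. Cells are an MV4-11 line made resistant to SYK inhibition, seeded at 500 per well onto compound-containing plates.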

[2] = Cellular viability qHTS for adrenocortical cancer (ACC) cell line SW-13 (AID 1963989); conditions: SW-13 ACC cells viability, CellTiter-Glo, 48 h; activity (max response): stronger effect = lower value; note: nearly all actives have a fitted effect of over 65% in size;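 for activity (max response): cells grown in serum-free medium with ITS supplement; % is set by controls: 0 for no effect and ±100 for the full control effect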
Summary of the method: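 IC50 and maximal-response values come from four-parameter logistic fits of titration data. SW-13 cells in serum-free medium received compounds (up to 46 uM final) for 48 h before CellTiter-Glo luminescence.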

[3] = Cellular viability qHTS for adrenocortical cancer (ACC) cell line NCI-H295R (AID 1963990); note: nearly all actives have a fitted effect of over 60% in size
Summary of the method: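 Adrenocortical carcinoma cells, suspended at 300 000 cells/mL in serum-free DMEM plus ITS, rested overnight before pin transfer of compound. After two days' incubation, ATP-dependent luminescence was recorded and curve-fitted.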
Potency is the fitted concentration of half-maximal effect.

| Compound | Potency [1] | Potency [2] | Potency [3] | activity (max response) [2] |
| --- | --- | --- | --- | --- |
| O=c1cc(N2CCOCC2)oc2c(-c3ccc4c(c3)OCCO4)csc12 | 0.59 µM (active) | 11.2 µM (active) | 2.51 µM (active) | – |
| CCNC(=O)NCCCOc1cccc(CN2CCCCC2)c1 | inactive | – | inactive | -6.89% |
| CCCCOc1nc(N)c2c(n1)N(Cc1cccc(CN3CCCC3)c1)CC(=O)N2 | 23.5 µM (active) | – | inactive | -4.22% |
| CCc1c(C(=O)NNC(=O)[C@@H](O)c2cc(F)cc(F)c2)ccc(O)c1C | 9.2 µM (active) | – | inactive | -4.91% |
| C[C@]12CCC(=O)C=C1CC[C@H]1[C@@H]3CC[C@](O)(C(=O)CO)[C@@]3(C)C[C@H](O)[C@@]12F | inactive | – | inactive | 6.22% |
| O=C1CCCc2c(O)cccc21 | inactive | – | inactive | -6.15% |
| Cc1ccccc1N1CCN(CCc2nnc3n2CCCC3)CC1 | inactive | – | inactive | 9.97% |
| Cc1cc(-n2c(=O)ccc3cnc4[nH]ccc4c32)ccc1F | 18.6 µM (active) | – | inactive | -19.3% |
| CCc1cc2cc(OC)c(OC)cc2c(Cc2ccccc2)n1 | 10.6 µM (active) | – | inactive | -5.12% |
| c1cc(Nc2cc(C3CC3)[nH]n2)nc(Nc2ccc3nc[nH]c3c2)n1 | 0.0184 µM (active) | 0.224 µM (active) | 8.91 µM (active) | – |
| O=C(c1ccc(NS(=O)(=O)c2cccc3cccnc23)cc1)N1CCN(CC2CC2)CC1 | inactive | – | inactive | -19.6% |
| CC(C(=O)O)c1ccc(C(=O)c2ccccc2)s1 (stereo unspecified) | inactive | – | inactive | -5.09% |
| Cc1ccc(-n2c(C)cc(-c3nnc4n3CCCCC4)c2C)cc1 | 8.33 µM (active) | – | inactive | – |
| N=C1CCCN1Cc1[nH]c(=O)[nH]c(=O)c1Cl | inactive | – | inactive | -17.6% |
| O=C(O)C(Cc1cc(I)c(O)c(I)c1)c1ccccc1 (stereo unspecified) | inactive | – | inactive | – |
| NC(N)=NN=C(/C=C/c1ccc([N+](=O)[O-])o1)/C=C/c1ccc([N+](=O)[O-])o1 | 5.31 µM (active) | 2.59 µM (active) | 1.03 µM (active) | – |
| S=c1[nH]c2ccccc2s1 | 0.545 µM (active) | – | inactive | 3% |
| CC[C@H](NC(=O)[C@H](C)NC)C(=O)N1C[C@@H](O)C[C@H]1Cc1c(-c2[nH]c3cc(F)ccc3c2C[C@@H]2C[C@H](O)CN2C(=O)[C@H](CC)NC(=O)[C@H](C)NC)[nH]c2cc(F)ccc12 | 0.0074 µM (active) | – | inactive | – |
| CCOc1ccc(C(=O)OCCN(CC)CC)cc1 | inactive | – | inactive | -4.6% |
| CC1(C)O[C@@H]2C[C@H]3[C@@H]4CCC5=CC(=O)C=C[C@]5(C)[C@@]4(F)[C@@H](O)C[C@]3(C)[C@]2(C(=O)CO)O1 | 10.6 µM (active) | – | inactive | 4.2% and -2% |
| CC[N+]1(CC)CCC(=C(c2ccccc2)c2ccccc2)C1C (stereo unspecified) | 8.2 µM (active) | – | inactive | – |
| COc1cc(C(=O)NC(N)=Nc2ccc(C)c(NC(=O)c3ccc(-c4ccccc4)cc3)c2)cc(OC)c1OC | 8.33 µM (active) | – | 10 µM (active) | – |
| CC(=O)OCC(=O)[C@@]12N=C(C)O[C@@H]1C[C@H]1[C@@H]3CCC4=CC(=O)C=C[C@]4(C)[C@H]3[C@@H](O)C[C@@]12C | inactive | – | inactive | 11.7% and 0.528% |
| CCC1CCCCN1C(=O)n1ncc(C(O)(c2ccccc2)c2ccccc2)n1 (stereo unspecified) | 5.25 µM (active) | – | 28.2 µM (active) | – |
| O=C(/C=C/c1ccccc1)NCCO | inactive | – | 14.6 µM (active) | – |
| C/C=C/C=N/NC(=O)c1ccncc1 | inactive | – | inactive | -0.764% |
| CC(NN)c1ccccc1 (stereo unspecified) | inactive | – | inactive | -4.01% |
| Cc1ccccc1-n1nc(-c2c(-c3ccc(F)cc3)nn3c2NC[C@@H](CO)C3)ccc1=O | 2.91 µM (active) | – | inactive | 12.4% |
| COc1cc(N2CCC(N3CCN(C)CC3)CC2)ccc1Nc1ncc(Cl)c(Nc2ccccc2P(C)(C)=O)n1 | 130 nM (active) and 23.5 nM (active) | – | 1.12 µM (active) | – |
| Cc1nc([C@](C)(O)CO)sc1-c1cnc(N)c(O[C@H](C)c2cc(F)ccc2-n2nccn2)c1 | 8.33 µM (active) | – | 2.82 µM (active) | – |
